PubChem BioAssay (NCI)
The panel holds about 79,000 compounds, 15% with a hit somewhere; the sample as a whole holds those more often. No stated cut-off is given here; in the data, active means growth inhibition above about 70%; inactive means the rest.

Assays:
[1] = NCI Yeast Anticancer Drug Screen. Data for the rad50 strain (AID 155);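 further: 0% = growth of vehicle-only cultures of the same strain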; conditions: S. cerevisiae rad50 strain growth inhibition; at 50.0 µM; hits give high values
In short: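 Vehicle-treated cultures provide the reference for the growth inhibition reported for compound-exposed, repair-deficient yeast.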

[2] = NCI Yeast Anticancer Drug Screen. Data for the mec2-1 strain (AID 157); conditions: S. cerevisiae mec2-1 strain, at 50.0 µM, hits give high values
In short: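 Using mec2-1 yeast: add compound, measure growth, express inhibition versus vehicle-treated cultures.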

[3] = NCI Yeast Anticancer Drug Screen. Data for the sgs1 mgt1 strain (AID 161);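 further: 0% = growth of cultures given vehicle only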; conditions: S. cerevisiae sgs1 mgt1 strain, at 50.0 µM, hits give high values
In short: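 Growth of a repair-deficient yeast mutant was monitored after compound treatment and expressed as inhibition relative to vehicle-treated cultures.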

[4] = NCI Yeast Anticancer Drug Screen. Data for the cln2 rad14 strain (AID 165);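 further: 0% = growth equal to vehicle treated cultures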; conditions: S. cerevisiae cln2 rad14 strain, at 50.0 µM, hits give high values
In short: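 Yeast strain cln2 rad14, bearing defects in cell cycle control and DNA repair, serves as the test system; values reflect growth inhibition compared with vehicle.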

[5] = NCI Yeast Anticancer Drug Screen. Data for the bub3 strain (AID 167); conditions: S. cerevisiae bub3 mutant strain, at 50.0 µM, hits give high values
In short: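 Mutant yeast screening strain plus compound; vehicle-treated cultures serve as the 0% inhibition reference.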

[6] = NCI Yeast Anticancer Drug Screen. Data for the mlh1 rad18 strain (AID 175); conditions: S. cerevisiae mlh1 rad18 strain growth inhibition; at 50.0 µM; hits give high values
In short: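 Steps: expose repair-defective yeast to compound; measure growth; express inhibition against vehicle-treated controls.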

Measured: growth inhibition

COc1ccc(C(Cc2ccccc2Cl)N(CCO)CCO)cc1 (stereo unspecified)
inactive: [1] -7% | [2] -5.3% | [3] -9.1% | [4] -19.2% | [5] 5.5% | [6] -5.2%

O=S(=O)(O)c1cccc2nsnc12
inactive: [1] -0.35% | [2] -2.05% | [3] -3.6% | [4] 13.1% | [5] 9.5% | [6] -1.3%

COc1ccc(COC(=O)NC2CCCCC2)cc1OC
inactive: [1] 2.5% | [2] 19.9% | [3] 25.1% | [4] -9.95% | [5] 37% | [6] 45.9%

O=C(O)CCc1ccc2ccccc2n1
inactive: [1] 6.3% | [2] -6.6% | [3] -19.8% | [4] -0.05% | [5] -20.6% | [6] -20.2%

CC(C)(C)[Si](C)(C)OCC1OC(n2cc(I)c(=O)[nH]c2=O)C(O[Si](C)(C)C(C)(C)C)C1O[Si](C)(C)C(C)(C)C (stereo unspecified)
inactive: [1] -19.2% | [2] -16% | [3] -18.2% | [4] 14.8% | [5] 11.9% | [6] -33.5%

OCC(O)CNc1ncnc2ccccc12 (stereo unspecified)
inactive: [1] -1.65% | [2] -11.8% | [3] 3.4% | [4] -26.4% | [5] 1.7% | [6] 10.2%

CC1(c2cccc3ccccc23)OC(=O)c2cccc(F)c21 (stereo unspecified)
inactive: [1] -10.9% | [2] -7.1% | [3] -16.1% | [4] 23.4% | [5] 7.6% | [6] 0.55%

Nc1nc2ccc([N+](=O)[O-])cc2s1
inactive: [1] 6.15% | [2] -6.45% | [3] 10.8% | [4] -18.4% | [5] -12.8% | [6] -8.1%

O=C(NCc1ccccc1)c1cc(Cl)ccc1O
inactive: [1] -20.3% | [2] -7.1% | [3] -7.65% | [4] -37.4% | [5] 0.95% | [6] 5.35%

Cc1ccc(NC(=O)Oc2ccc(Br)cc2)c([N+](=O)[O-])c1
inactive: [1] 20.4% | [2] 16.9% | [3] 16.3% | [4] 16.3% | [5] 11.3% | [6] 13.8%

Cn1ncc(C(=O)O)c1[N+](=O)[O-]
inactive: [1] 6.85% | [2] -14.5% | [3] 8.35% | [4] -37.6% | [5] -6.2% | [6] 5.25%

Cn1nc2c(c1-c1ccncc1)CCc1ccccc1-2
inactive: [1] 3.9% | [2] 65.3% | [3] 36% | [4] -3.55% | [5] 66.1% | [6] 24.6%

O=[N+]([O-])c1ccc(Oc2ccccc2-c2ccccc2)c([N+](=O)[O-])c1
inactive: [1] -2% | [2] -3.7% | [3] 11.6% | [4] -73.7% | [5] 8.2% | [6] 14.4%

COc1csn[n+]1-c1ccc(C)cc1
inactive: [1] 7.7% | [2] 3.65% | [3] 9.45% | [4] 7.5% | [5] 14.8% | [6] 9.65%

COc1ccc(C2=NCCO2)cc1N
inactive: [1] 3.6% | [2] 0.45% | [3] -13.7% | [4] -5.5% | [5] 4.35% | [6] 11.4%

CN(Cc1cnc2nc(N)nc(N)c2n1)c1ccc(C(=O)NC(CCC(=O)OCc2cc3c(cc2Cl)OCO3)C(=O)OCc2cc3c(cc2Cl)OCO3)cc1 (stereo unspecified)
inactive: [1] 16.9% | [2] 58.3% | [3] 42% | [4] 44.6% | [5] -8.6% | [6] 46.2%

Cc1ccc(S(=O)(=O)N(CCOS(C)(=O)=O)CCOS(C)(=O)=O)cc1
inactive: [1] 12.3% | [2] -13.2% | [3] -0.8% | [4] -2.1% | [5] 9.45% | [6] 5.25%

NC(=O)N/N=C/c1ccc2oc3ccccc3c2c1
inactive: [1] 40.2% | [2] 19.1% | [3] 18.4% | [4] 16.5% | [5] 18.4% | [6] 44.5%

COC(=O)c1c(-c2ccccc2)cc2c3cc(-c4ccccc4)c(C(=O)OC)n3c3ccccc3n12
inactive: [1] -2.35% | [2] -4.55% | [3] -31.5% | [4] -23.9% | [5] -1.95% | [6] -10.6%

O=S(=O)(O)c1ccc(S)cc1
inactive: [1] 2.7% | [2] 1.55% | [3] 16.7% | [4] -6.5% | [5] -31% | [6] 1.6%

Nc1ccc(S(=O)(=O)Nc2ccc([N+](=O)[O-])cn2)cc1
inactive: [1] -28.4% | [2] -43% | [3] 17.2% | [4] 17% | [5] -20.4% | [6] -15.6%
